According to ChEMBL document CHEMBL3988442, “University of Dundee, Small-Polar-MMV Screening Library” (2021):
Out of some 38,000 compounds screened, about 1,200 (3.2%) showed an effect of 50% or more. The median lay at about -58%. Shown is part of a subset that was picked to be rich in strong results.

tested on: Plasmodium falciparum; assay: Calibr Malaria Delayed Death Assay SOP; assay type: functional, organism-based; parameters: scale not given: in the data most compounds retested in dose-response had high values; conditions: concentration 4.99e-06 (unit not given; other assays of the set use mol/L)

| Structure (SMILES) | Percent Effect |
| --- | --- |
| CCc1nn(C)c(Cl)c1CN1CCCC(c2cc(O)nc(C)n2)C1 (stereo not drawn) | 11.23% |
| O=C(O)C(F)(F)F.O=C(O)C(F)(F)F.O=S(=O)(C1CC1)N1CCC2(CCCN(Cc3ccccn3)C2)C1 (stereo not drawn) | 8.867% |
| O=C1c2cnc(N3CCCCC3)nc2CN1c1ccc2c(c1)OCO2 | -196% |
| CC(=O)N(C)c1nc(CN2CCCC2Cn2cncn2)cs1 (stereo not drawn) | -120.1% |
| CC(C)(C)c1ccc(C(=O)C2CCCN(C(=O)CNS(C)(=O)=O)C2)cc1 (stereo not drawn) | -75.07% |
| COCCN1CC[C@@H](O)[C@@H]1Cc1ccccc1.O=C(O)C(F)(F)F | -35.17% |
| Fc1ccc(C2CCCCN2Cc2cc(-c3ccccn3)no2)cc1 (stereo not drawn) | -40.19% |
| COc1nccnc1-c1cc(NC2CCCC2)nc2[nH]ccc12 | 19.53% |
| COc1ccc(C[C@H]2CN(C(=O)c3ccncc3)CC[C@@H]2OC)cc1.O=C(O)C(F)(F)F | -34.29% |
| CN1CC(=O)N(c2ccccc2)CC12CCN(C(=O)c1cnccn1)C2.O=C(O)C(F)(F)F (stereo not drawn) | -66.28% |
| COc1ccc(C(NCc2cccc(C#N)c2)C(C)C)cc1 (stereo not drawn) | -12.81% |
| CCC1CN(CC(=O)NCCN2CCCC2)c2ccccc2S1 (stereo not drawn) | 62.37% |
| CN1CCOC(CNCc2cccc(OC(F)(F)F)c2)C1 (stereo not drawn) | 1.205% |
| O=C(C1CCC1)N1CCCC(c2cccc(-n3ccnc3)n2)C1 (stereo not drawn) | -55.02% |
| N#Cc1cc(F)c(NCc2ccc(F)cc2)c(F)c1 | -56.06% |
| O=C(c1cnc2ccc(Cl)cc2c1NCc1ccco1)N1CCCCC1 | -150.7% |
| CC(C)C(C)N(C(=O)Cn1nc2n(c1=O)CCCCC2)C1CC1 (stereo not drawn) | -123.2% |
| Cc1ccc([C@]2(O)CC[C@H]3CN(Cc4ccc(Cl)cc4Cl)C[C@H]32)nc1 | 64.98% |
| O=C(COc1cccc2c1CCC2=O)NCc1ccccc1Cl | -71.52% |
| Cc1cccc(CNC(=O)Nc2cc(C(F)(F)F)c[nH]c2=O)n1 | -120.3% |
| Cc1ccsc1CN(c1nc(CCN)nc2ccccc12)C1CC1 | 51.16% |
| Cc1cnn(CCNCC(=O)NCCOc2ccc(Cl)cc2)c1 | -0.9504% |
| CCN1CCN(CC(O)c2cc(Cl)ccc2Cl)CC1 (stereo not drawn) | 76.72% |
| O=C(c1cnn2c1OCCC2)N1CCN(C(=O)C2CCCO2)CC1 (stereo not drawn) | -54.26% |
| COCCN(c1cc(C)nc2nc(C(F)(F)F)nn12)C1CCCC1 | -69.88% |
| Cc1nc(CCCC(=O)Nc2cccc(N3CCNC3=O)c2)cs1 | -207.5% |

| Structure (SMILES) | Percent Effect |
| --- | --- |
| CCOc1cccc(CNC(=O)NCC(O)c2cccc(F)c2)c1 (stereo not drawn) | -6.007% |
| Fc1cccc(CN2CCOCC3(CCN(C4CCOCC4)C3)C2)c1.O=C(O)C(F)(F)F.O=C(O)C(F)(F)F (stereo not drawn) | 77.57% |
| CN1CCC(C2CCN(Cc3cccc(-n4cccn4)c3)CC2)C1 (stereo not drawn) | 85% |
| CSCc1cc(F)ccc1CNCc1ccncc1 | -80.12% |
| CCCN1CCc2nc(N3CCOCC3)nc(NC(C)C)c2C1 | -40.15% |
| CCN1CCCC(O)(CNCc2ccccc2F)C1 (stereo not drawn) | 38.87% |
| COCC(=O)Nc1ccnn1-c1ccc(Cl)cc1 | 67.79% |
| CC(C)n1ccnc1CN1CCOC(CCc2ccccc2)C1 (stereo not drawn) | 7.997% |
| COc1ccc(-c2cc(C3CCN(C(C)=O)CC3)ccn2)cc1 | -100.7% |
| CCNS(=O)(=O)c1cccc(CSC)c1 | -125.2% |
| O=C(Nc1cccc2c1CCCC2)c1cccnc1N1CCCNCC1 | 53.52% |
| O=C1NC(c2ccccc2)=N[C@@]12CC[C@@H]1CN(Cc3ccncc3)C[C@@H]12 | 12.66% |
| COc1cc(CNCCn2ccnc2)cc2c1OCO2.Cl | -91.54% |
| CN(C)CCN1CC2(CCCN(c3ncc(Cl)cc3F)C2)CCC1=O (stereo not drawn) | 82.66% |
| COc1cccc(Cl)c1-c1cc(CN)ccc1F | 65.68% |
| CC(=O)NCCN1CCC(c2cccs2)CC1 | 2.442% |
| Cc1ccc(CN2Cc3nccn3CC(Cn3cccn3)C2)s1.O=C(O)C(F)(F)F (stereo not drawn) | -33.05% |
| O=C(CNc1ccccc1Cl)Nc1cc(-n2cnnn2)ccc1F | -95.2% |
| CC(Cn1cccn1)NC(=O)N1CCN(Cc2ccco2)CC1 (stereo not drawn) | -74.02% |
| Cn1cc(N2CCC3(CCCN(C(=O)c4ccnn4C)C3)C2=O)cn1 (stereo not drawn) | -100.5% |
| OC(CN1CCC(c2ccn[nH]2)CC1)c1ccc(F)cc1F (stereo not drawn) | -72.07% |
| O[C@@]1(CN2CCN(Cc3ccncc3)CC2)CCCN2CCCC[C@@H]21 | -71.07% |
| Cn1ncc(N2CCOC(CCNC(=O)CO)C2)cc1=O (stereo not drawn) | -51.52% |
| Cc1noc(CN(C)CC2CCN(CCO)CC2)n1 | -70.26% |
| Cc1cc(-c2cnn(CCNC(=O)Cc3ccccn3)c2C2CC2)on1 | -41.77% |
| COc1cc(I)c(Cl)cc1C(=O)N(C)CC(=O)NC(C)(C)C | -34.35% |

| Structure (SMILES) | Percent Effect |
| --- | --- |
| CC(C)NC(=O)CN1CCN(CC2CCOc3ccccc3C2)CC1 (stereo not drawn) | -22.48% |
| Cc1n[nH]c(C)c1NC(=O)Nc1cccnc1N1CCCC1 | -5.845% |
| N#Cc1cccc(CNCCC(=O)N2CCc3sccc3C2)c1 | 18.53% |
| O=C(Cc1ccc2c(c1)CCC2)NC1CCN(Cc2ccccc2)CC1 | 27.79% |
| CCOCC(O)CN1CCN(C(=O)c2ccc(OC)cc2)CC1 (stereo not drawn) | -30.2% |
| Cc1cc(CN(C)c2nc(-c3ccco3)nc3c2CCN(C)CC3)on1 | -7.108% |
| O=S(=O)(NCCCN1CC=CC1)c1cncc(Cl)c1 | -214.3% |
| CC(Nc1ccc(F)cc1)c1nnnn1-c1ccccc1 (stereo not drawn) | -147.9% |
| Cc1cc(NC(=O)NCC2(O)CCCC2)ccn1 | -130.9% |
| O=C(NC1CC1)C1CNCCN1C(=O)CCOc1ccccc1 (stereo not drawn) | -111.6% |
| CS(=O)(=O)CCOc1nc(-c2ccccc2Cl)no1 | -35.46% |
| COCC(=O)N1CCC2(COCc3c(C)nc(N(C)C)nc32)C1 (stereo not drawn) | -113.3% |
| CC(c1nc(C2CC2)no1)N1CCN(CCN2CCCC2=O)CC1 (stereo not drawn) | -34.43% |
| Cc1cc(C(O)CCNS(=O)(=O)c2ccc(Cl)s2)c(C)o1 (stereo not drawn) | -41.19% |
| Cc1ccc(N2CCC(C(=O)NC3CCc4nccn4C3)CC2)nc1 (stereo not drawn) | -14.8% |
| COc1ccccc1OC1CN(C(=O)C(c2ccc(F)cc2)N(C)C)C1 (stereo not drawn) | 0.4692% |
| Cn1cc(CN2CCn3cc(Cn4cccn4)nc3C2)cn1.O=C(O)C(F)(F)F | -116.7% |
| Cc1cc(C(F)(F)F)nc(CCNC(C)Cn2nc(C)cc2C)n1 (stereo not drawn) | 25.86% |
| c1cnc2ccc(C[C@@H]3CC[C@H](CN4CCCOCC4)O3)cc2c1 | 56.67% |
| O=C(c1ccc(S(=O)(=O)NCc2ccon2)cc1)N1CCOCC1 | -26.34% |
| O=C(CCNS(=O)(=O)c1ccc(F)cc1)NCc1ccoc1 | -96.77% |
| Cc1cnn(CCCNCc2csc(COc3ccccc3)n2)c1 | 70.2% |
| COCCN(Cc1cc(O)nc2ccccc12)C(=O)NC(C)C | -37.53% |
| Cn1cc(CN2CCC3(CC2)CC(Nc2nccs2)CO3)cn1.O=C(O)C(F)(F)F (stereo not drawn) | -11.64% |
| CCc1ccc(CNC(=O)Cn2ccc3sccc3c2=O)cc1 | -94.67% |
| O=C(CN1CCCC(c2ccn[nH]2)C1)Nc1nc2c(s1)CCC2 (stereo not drawn) | 89.1% |

| Structure (SMILES) | Percent Effect |
| --- | --- |
| Cc1ccc2[nH]c(-c3cn(C4CCNCC4)nn3)nc2c1C | 85.1% |
| Cc1ccnc(NC(=O)c2cccc(OCc3nnnn3C)c2)c1 | -241.7% |
| Cc1ccc2c(c1)C1(CCNCC1)CC2OCC1CC1 (stereo not drawn) | 44.42% |
| Cn1cc(CN2CCC3(CCN(c4cnn(C)c4)C3=O)C2)cn1.O=C(O)C(F)(F)F (stereo not drawn) | -38.46% |
| CN(C)c1cc(CNCc2ccc(N3CCOCC3)cc2)ccn1 | -42.2% |
| O=S(=O)(NCC(c1ccsc1)N1CCCCCC1)c1cccs1 (stereo not drawn) | 84.95% |
| CCc1nccn1CCNC1CCN(c2nc3ccc(Cl)cc3s2)CC1 | 85.53% |
| Cc1nnc(NC(=O)CN2CCCC(c3ccn[nH]3)C2)s1 (stereo not drawn) | 85.62% |
| CCc1[nH]c2c(CNc3cc(C)nc(NC)n3)cc(C)cc2c1C | 84.97% |
| CCOc1cccc(C(C)NCc2ccc(OC)c(OC)c2OC)c1 (stereo not drawn) | 77.1% |
| CCCn1ncc(CN(CCN(C)C)Cc2ccsc2)c1C | 54.25% |
| O=C(C1CCCN1Cc1nc(-c2ccco2)no1)N1CCSCC1 (stereo not drawn) | -120.3% |
| Cc1nc(CNC(=O)NC(C)c2ccc3c(c2)OCCO3)cs1 (stereo not drawn) | -69.15% |
| CCc1c(C)sc2ncnc(N3CCN(C4CCOCC4)CC3)c12 | 31.3% |
| CC(=O)NC1CCCN(C(=O)NCc2cccnc2N(C)C)C1 (stereo not drawn) | -14.71% |
| CCN1CCOC(CNCc2ccc(OC)c(F)c2)C1 (stereo not drawn) | -53.15% |
| O=C(Nc1ccc(-n2cccn2)cc1)N1CCC(O)C1 (stereo not drawn) | -73.59% |
| N#Cc1cccc(CN2C(=O)C3(CCNCC3)Nc3ccccc32)c1 | 66.93% |
| CC(=O)Nc1ccc2nc(-c3nccn3C[C@@H]3CCCO3)ccc2c1 | -89.17% |
| CN(C(=O)Nc1cccnc1)C1CCN(c2ccc(Cl)cc2)CC1 | 4.443% |
| CN(C)CCN1C[C@@H]2CN(c3ccccc3)C[C@@H]2C1=O.O=C(O)C(F)(F)F | -48.1% |
| C[C@H](NC(=O)OC(C)(C)C)c1nnc(S(=O)(=O)Cc2cccc(F)c2)o1 | -198.9% |
| O=C(O)C(F)(F)F.O=C(c1ccoc1)N1CCOCC2(CCN(C3CCOCC3)C2)C1 (stereo not drawn) | -39.42% |
| O=C1CC2(CCN(CCCO)CC2)CN1Cc1ccc(F)c(F)c1 | -28.18% |
| CCN1CCn2c(C)cnc2C12CCN(C(=O)Cc1ccccc1)CC2.O=C(O)C(F)(F)F.O=C(O)C(F)(F)F | -58.2% |
